Results on 93 compounds are retold here after PubChem BioAssay AID1063 (University of Pittsburgh Molecular Library Screening Center, 2008).

Out of some 200,000 compounds screened, about 18,000 (9%) were called active. Rule as the data show it: active = inhibition above about 50%; inactive = the rest. Many of the other results were omitted from the sample, so actives are more common in it than they were. Where a SMILES comes first, the peptide text is derived from it. The star is where a group is joined. Bz = O=C(c1ccccc1)*

The nature of the test: Leishmania major promastigote growth inhibition, primary screen (AID 1063).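 Also: promastigotes grown with compound for 44 hours at 28 °C.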 The note with it: Leishmania major promastigotes, resazurin fluorescence viability; at 10 µM; stronger effect = higher value.
On to `O=[N+]([O-])c1ccc(F)cc1Oc1nc(-c2cccnc2)nc2ccccc12`, for which the inhibition was 16.9% (inactive).
The result for `O=C(NCCCCCCNC(=O)NCc1ccco1)NCc1ccco1` reads -3.59% (inactive).
The result for `Fc1ccc2nc(N3CCCCC3)sc2c1` reads 2.6% (inactive); that for `CC(C)N(C(=O)CSc1nc(COc2ccccc2)nc2ccccc12)C(C)C`, 21.6% (inactive).
The result for `O=C(N/N=C/c1ccccc1O)/C(=C/c1ccccc1)CCO` reads 97.6% (active).
For the compound `CCN1C(=O)C(CC(=O)Nc2cc(C)ccc2C)SC1=Nc1ccc(S(N)(=O)=O)cc1` (stereo not drawn), the inhibition is 10.5% (inactive).
For `CCN1CCN(C(c2cccnc2)c2cc(Cl)c3cccnc3c2O)CC1` (stereo not drawn) the value was 52.4% (active).
For `CCOC(=O)c1sc(/N=C/C2=C(O)CC(C)(C)CC2=O)c(C(=O)OCC)c1C` the value was -3.8% (inactive); for `CCOc1ccccc1Oc1cn[nH]c1-c1ccc(OC)cc1O`, 50.6% (active); for `Cc1c(C(=O)O)nnn1-c1nonc1N`, -0.68% (inactive).
As for `C/C(=N\NC(=O)Cc1ccc(F)cc1)c1ccc(F)cc1`, the inhibition was -7.37% (inactive).
The result for `COc1cccc(-c2ccc(SCC(=O)N3CCN(c4ccccc4)CC3)nn2)c1` reads 4.58% (inactive).
For `CC(NC(=S)Nc1ccc(S(N)(=O)=O)cc1)c1ccc2c(c1)OCO2` (stereo not drawn) the value was 70% (active); for `Cc1ccc(S(=O)(=O)N(CC(=O)NN=C2CCN(C)CC2)c2ccc(F)cc2)cc1`, -0.06% (inactive); for `N#Cc1c(-c2ccc(F)cc2)nc(-c2ccccc2)[nH]c1=O`, 3.06% (inactive).
The result for `O=C(C1CCN(S(=O)(=O)c2cccs2)CC1)N1CCCCCC1` reads -2.87% (inactive); that for `Cc1cccc(N=C2NC(=O)/C(=C/c3cn(C)c4ccccc34)S2)c1`, 10.8% (inactive); that for `O=C(NC(=S)Nc1ccc(S(=O)(=O)N2CCOCC2)cc1)c1ccccc1[N+](=O)[O-]`, 5.68% (inactive).
For the compound `Cc1ccc(NC(=O)CN(C)S(=O)(=O)c2cnc[nH]2)cc1C`, the inhibition was -1.54% (inactive).
The result for `COc1ccc(C2CC(c3ccccc3)=NN2C(=O)c2ccc(Cl)c([N+](=O)[O-])c2)cc1` (stereo not drawn) reads 31.9% (inactive).
For `CCC(=O)Nc1ccc2nc(C)n(Cc3ccccc3Cl)c(=O)c2c1` the value was 4.75% (inactive); for `COC(=O)CNC(=O)c1ccc(OC2CCN(C(=O)C3CC3)CC2)cc1`, -6.39% (inactive); for `Cc1ccccc1C(OCCN(C)C)C1CCCCC1` (stereo not drawn), 18.1% (inactive).
For `CC(C)n1c(SCC(=O)Nc2ccccc2N2CCCCC2)nc2c1c(=O)n(C)c(=O)n2C` the value was 58.5% (active); for `COc1ccc(C)cc1NC(=O)NCc1ccccn1`, -9.22% (inactive).
`COCCn1nnnc1C(c1ccccc1Cl)N1CCN(c2ccccc2OC)CC1` (stereo not drawn): the inhibition was -0.67% (inactive).
For `O=C(Nc1ccc(N2CCN(C(=O)C3CC3)CC2)cc1)c1cccs1` the value was -2.42% (inactive); for `S=C(c1ccc(-c2ccccc2)o1)N1CCCCC1`, 12.2% (inactive).
For `COc1cc(/C=N/n2c(C)n[nH]c2=S)ccc1OCc1ccccc1` the value was 36.4% (inactive); for `O=C(NC(Cc1c[nH]c2ccccc12)C(=O)O)/C(=C/c1ccco1)NC(=O)c1ccccc1` (stereo not drawn), 3.28% (inactive).
As for `CCOC(=O)C1=C(C)NC(=O)NC1c1ccccc1` (stereo not drawn), the inhibition is -1.3% (inactive).
For `C=CCc1cccc2cc(C(=O)Nc3ccc(NC(C)=O)cc3)c(=O)oc12` the value was -6.83% (inactive); for `CCn1cc(C(=O)NCCCN2CCCCCC2)c(=O)c2cc(S(=O)(=O)N3CCc4ccccc4C3)ccc21`, 89.7% (active); for `Cc1ccc(C)c(NC(=O)CSc2nnc(Cc3cccn3C)n2-c2ccc(F)cc2)c1`, -0.8% (inactive).
The result for `O=C(CCS(=O)(=O)Cc1ccccc1)Nc1ccc2c(c1)OCCO2` reads -2.36% (inactive); that for `Cc1cc(NC(=O)CSc2nc3cc(Cl)ccc3c(=O)n2Cc2ccco2)no1`, 4.4% (inactive); that for `C/C(=N\NC(=O)CSc1nc2ccccc2c(=O)n1-c1ccccc1C)c1cccs1`, 91% (active).
The result for `CN1CCNC(=O)C1CC(=O)NCCC1=CCCCC1` (stereo not drawn) reads 4.58% (inactive); that for `O=[N+]([O-])c1cccc(/C([O-])=C(/C(=S)Nc2ccccc2F)[n+]2ccccc2)c1`, -0.54% (inactive); that for `Cc1ccc(CCCOC(=O)C[N+]2(C)CCCCC2)cc1`, -3.49% (inactive).
For the compound `CS(=O)(=O)N(CC(O)Cn1c2ccccc2c2ccccc21)c1cccc2ccccc12` (stereo not drawn), the inhibition was 100% (active).
For `Cc1cccc(Oc2c([N+](=O)[O-])c(=O)n(C)c3ccccc23)c1` the value was -3.73% (inactive); for `Cc1nc(S(=O)(=O)c2ccc(Br)cc2)nc2c1CCC2`, -6.99% (inactive); for `Cc1cc(C)c(C#N)c(SCC(=O)Nc2ccccc2)n1`, -5.68% (inactive).
The result for `Cc1[nH]n(-c2ccccc2)c(=O)c1/C=N/NC(=O)c1ccoc1C` reads 96.8% (active); that for `COc1ccc(C2CC(c3ccccc3)=NN2C(=O)COC(=O)COc2ccccc2)cc1` (stereo not drawn), 2.56% (inactive).
For `CCc1ccc(Oc2nc([N+](=O)[O-])nn2C)cc1` the value was 12.5% (inactive).
On to `COC(=O)CC1=NN(c2ccccc2)C(=O)C1`, for which the inhibition was -3.08% (inactive).
As for `Cc1ccc(Nc2c(F)c(F)c(F)c(F)c2C(=O)O)c(C)c1`, the inhibition is -6.66% (inactive).
For `COc1cc(NC(=O)COC(=O)c2cnc(C)cn2)c(C)cc1[N+](=O)[O-]` the value was -4.51% (inactive); for `CCOc1ccc(NC(=O)CN(C)CC(=O)Nc2cccc(Cl)c2C)cc1OCC`, 84.2% (active).
For `Nc1cc(C(F)(F)F)ccc1N1CCOCC1` the value was 0.97% (inactive); for `C=CCOC(=O)C1=C(C)N=C2SCCC(=O)N2C1/C=C/c1ccccc1OC` (stereo not drawn), 7.43% (inactive); for `CC(C)CN1CCNC(=O)C1CC(=O)N(C)CC1CCOCC1` (stereo not drawn), 9.06% (inactive).
The result for `Cc1ccc(NC(=S)N(CCN2CCCCC2)Cc2ccco2)cc1C` reads 13.2% (inactive).
In the case of `CCC(C)C(=O)Nc1cc([N+](=O)[O-])ccc1Cl` (stereo not drawn), the inhibition is 72.6% (active).
In the case of `CCOc1ccc(S(=O)(=O)Nc2nccs2)cc1`, the inhibition was -5.45% (inactive).
On to `O=C(O)/C=C/c1ccc(S(=O)(=O)N2CCCCCC2)cc1`, for which the inhibition is -3.02% (inactive).
For `COc1ccc(CCC(=O)OCC(=O)Nc2ccc(C)c(S(=O)(=O)N(C)C)c2)cc1` the value was -10.7% (inactive); for `COc1ccc(OC)c(Nc2nc(-c3ccc(O)c(O)c3)cs2)c1`, 20.7% (inactive); for `COc1ccc(CCCc2nnc(SCc3nc4ccccc4c(=O)[nH]3)n2C)cc1`, -4.22% (inactive).
For `CCCOc1ccc(C2NC(=O)NC(c3ccccc3)=C2C(C)=O)cc1OCC` (stereo not drawn) the value was 71.8% (active); for `CC(=O)OC(COc1ccc(F)cc1)Cn1cnc2ccccc21` (stereo not drawn), -0.28% (inactive); for `CCOC(=O)c1[nH]ncc1CN1CCCC(C(=O)c2ccc(OC)cc2C)C1` (stereo not drawn), 1.77% (inactive).
For `Cc1cccc(S(=O)(=O)CC(=O)Nc2nc(-c3ccccc3)cs2)c1` the value was 98.6% (active); for `CC(=O)Nc1ccc(OCC(O)CN2CCN(c3ccccc3Cl)CC2)cc1` (stereo not drawn), -1.4% (inactive).
Take `Cc1ccc(/C=N/NC(=O)C(NC(=O)c2ccccc2)c2n[nH]c(=O)c3ccccc23)cc1` (stereo not drawn): the inhibition was -1.59% (inactive).
The result for `CCOC(=O)c1ccc(NNC(C)=O)c([N+](=O)[O-])c1` reads -5.16% (inactive); that for `Cc1[nH]c(=O)c(C(=O)/C=C/c2ccccc2)c2c1CCCC2`, 98.8% (active); that for `CC(C)=CCN1CCN(Cc2ccc(Oc3ncccn3)cc2)CC1CCO` (stereo not drawn), -0.29% (inactive).
For `Cc1cc(/C=N/NC(=O)c2cccnc2)c(C)n1CC(C)C` the value was -1.49% (inactive); for `CN(NC(=O)C1CC(=O)N(c2ccccc2)C1)C1=NS(=O)(=O)c2ccccc21` (stereo not drawn), -0.26% (inactive).
As to `C=CCN(Cc1nc(-c2cc(OC)c3c(c2)OCO3)oc1C)C1CCS(=O)(=O)C1` (stereo not drawn), the inhibition was 64.6% (active).
`Cc1ccc(NC(=O)Cn2nc(C)c3ccccc3c2=O)c(C)c1`: the inhibition is 34.8% (inactive).
For `CCN(CC)CCCNC(=O)c1cc(-c2cccc(Cl)c2)on1`, the inhibition was 87.4% (active).
Regarding `CN1CCN(CCCCOc2ccccc2-c2ccccc2)CC1`, the inhibition was 44.5% (inactive).
For `CCc1nc2oc3ccccc3c(=O)c2c(=O)n1Cc1ccc(OC)cc1` the value was 8.88% (inactive).
For `Cc1nnc(SCC(=O)NCc2ccccc2)s1` the value was -9.92% (inactive); for `COc1ccc(OCc2cn3c(C)cc(C)nc3n2)cc1`, -3.26% (inactive).
For `CCOc1cc(NC(=O)CCl)c(OCC)cc1NC(C)=O` the value was 5.77% (inactive); for `C=C(C)COc1ccc(-c2n[nH]c(C)c2-c2ccccc2OC)c(O)c1`, -7.88% (inactive); for `Cc1nc(CN2CCN(C(=O)CCc3nnc(Cc4c[nH]c5ccccc45)o3)CC2)cs1`, 0.41% (inactive).
Consider `CN(C)c1ccnc(Nc2ccc(F)cc2)c1C#N`, for which the inhibition is -2.28% (inactive).
For `O=C(NC(Cc1ccccc1)C(=O)N1CCCC1C(=O)O)c1ccccc1` (stereo not drawn) (Bz-Phe-Pro-OH; configuration not given here) the value was -8.5% (inactive).
The result for `CCC(c1nnnn1Cc1ccco1)N(Cc1cc2cc(OC)ccc2[nH]c1=O)C1CCCCC1` (stereo not drawn) reads 49.5% (inactive).
The result for `CN1/C(=C\C(=O)c2cccnc2Cl)C(C)(C)c2ccccc21` reads 55.5% (active); that for `Fc1ccc2[nH]c3c(N4CCN(Cc5ccc6c(c5)OCO6)CC4)ncnc3c2c1`, 77.8% (active).
For `Nc1nnnn1CC(=O)N/N=C/c1ccc(-c2cccc(Cl)c2)o1`, the inhibition was -9.69% (inactive).
For `COc1ccc(-n2c(C)cc(C(=O)CN3C(=O)NC4(CCc5ccccc54)C3=O)c2C)cc1` (stereo not drawn), the inhibition was 98.6% (active).
The result for `COc1ccc(C(=O)Nc2ccc(CN3CCOCC3)cc2)cc1` reads 0.71% (inactive); that for `COc1ccccc1C(=O)C(O)c1ccccc1OC` (stereo not drawn), 1.96% (inactive).
The result for `COc1ccc(-c2csc(NC(=O)COC(=O)c3ccc(Br)o3)n2)cc1` reads 95.2% (active); that for `CN(CC(=O)NCCc1ccccn1)S(=O)(=O)c1ccc(Cl)cc1`, 6.18% (inactive).
